Test [1] is described as follows: antimalarial activity against Dd2 strain (AID 2302;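 active = growth inhibition above 50% at the single 2 µM test dose, taken to imply half-maximal potency below 2 µM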;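 note: 0% = DMSO untreated growth and 100% = chloroquine plus artemisinin killed control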). Particulars: P. falciparum Dd2 in RBCs, LDH growth readout, 72 h; at 2 µM; hits give high values.
Test [2] in a line: HepG2 cytotoxicity, primary screen, cytotoxicity control for P. falciparum antimalarial project, cell-based, ATP luminescence (AID 2303;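 active = inhibition above 50%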;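 note: 0% = DMSO wells and 100% = digitonin-killed cells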). Particulars: HepG2 viability, 24-48 h, at 10 µM, hits give high values.
The target of test [3] is L-lactate dehydrogenase (Plasmodium falciparum (isolate CDC / Honduras)) (UniProt Q27743). The experiment in a line: PfLDH activity inhibition – cell lysate, 3D7 strain, counter-screen for P. falciparum growth inhibition project (AID 2304).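 Note: 0% = vehicle and 100% = reference inhibitor.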 Particulars: P. falciparum 3D7 crude extract, LDH APAD/NBT absorbance; at 2 µM; hits give high values. In general terms: Counterscreens check selectivity or assay interference.
Chain of L-lactate dehydrogenase (Plasmodium falciparum (isolate CDC / Honduras)) (Q27743 whole entry, looked up): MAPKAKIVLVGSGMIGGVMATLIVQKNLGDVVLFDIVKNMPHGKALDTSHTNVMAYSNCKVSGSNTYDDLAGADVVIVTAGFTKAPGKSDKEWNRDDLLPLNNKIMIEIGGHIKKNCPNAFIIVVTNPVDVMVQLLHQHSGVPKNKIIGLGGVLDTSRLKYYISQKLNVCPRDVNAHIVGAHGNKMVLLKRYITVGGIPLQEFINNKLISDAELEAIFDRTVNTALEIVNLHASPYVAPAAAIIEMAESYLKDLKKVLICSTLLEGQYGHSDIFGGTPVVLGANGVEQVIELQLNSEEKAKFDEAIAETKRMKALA

The nature of test [4]: inhibition of 3D7 malaria parasite growth – strain 3D7 (AID 2306).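 Note: 0% = DMSO wells and 100% = chloroquine plus artemisinin control wells.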 Particulars: P. falciparum 3D7 erythrocytic growth, LDH absorbance, 72 h; at 2 µM; hits give high values.
The target in test [5] is Calcium-dependent protein kinase 1 (Plasmodium falciparum (isolate 3D7)) (UniProt P62344). Briefly: PfCDPK1 kinase inhibitors, biochemical, TCAMS library (AID 1159585; cut-off not given, nearly all actives have IC50 up to about 0.98 µM;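 note: inhibitors leave more ATP so luminescence rises with inhibition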). Particulars: recombinant PfCDPK1, Kinase-Glo ATP depletion luminescence. For orientation: Kinase-Glo measures the ATP left after a reaction by luminescence.
Chain of Calcium-dependent protein kinase 1 (Plasmodium falciparum (isolate 3D7)) (P62344 whole entry, looked up): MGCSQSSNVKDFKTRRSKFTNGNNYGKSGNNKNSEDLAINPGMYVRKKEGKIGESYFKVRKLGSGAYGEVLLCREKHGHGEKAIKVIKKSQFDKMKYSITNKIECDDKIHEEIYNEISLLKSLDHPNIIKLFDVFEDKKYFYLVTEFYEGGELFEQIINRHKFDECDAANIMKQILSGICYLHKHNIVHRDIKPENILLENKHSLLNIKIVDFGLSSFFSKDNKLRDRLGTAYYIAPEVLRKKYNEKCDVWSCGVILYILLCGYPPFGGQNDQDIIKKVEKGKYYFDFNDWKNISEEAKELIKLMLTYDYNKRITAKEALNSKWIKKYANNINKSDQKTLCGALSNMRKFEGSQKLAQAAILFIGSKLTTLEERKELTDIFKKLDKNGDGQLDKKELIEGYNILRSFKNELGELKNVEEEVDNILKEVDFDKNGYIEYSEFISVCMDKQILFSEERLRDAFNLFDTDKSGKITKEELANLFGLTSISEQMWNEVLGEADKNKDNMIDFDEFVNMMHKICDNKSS
Test [6] concerns the target Plasmodium falciparum protein kinase 6 (PK6, PF3D7_1337100) (UniProt Q8IDW1). Briefly: PfPK6 kinase inhibitors, biochemical, TCAMS library (AID 1159586). Particulars: recombinant PfPK6, Kinase-Glo ATP depletion luminescence.
The target in test [7] is Protein kinase 7 (PK7), Plasmodium falciparum 3D7 (PF3D7_0213400) (UniProt Q7YTF7). Briefly: inhibition of Plasmodium PK7 catalytic activity – biochemical, TCAMS antimalarial set, Kinase-Glo luminescence (AID 1159587). Particulars: recombinant PfPK7, Kinase-Glo ATP depletion luminescence.
Chain of Protein kinase 7 (PK7), Plasmodium falciparum 3D7 (PF3D7_0213400) (Q7YTF7 1-343): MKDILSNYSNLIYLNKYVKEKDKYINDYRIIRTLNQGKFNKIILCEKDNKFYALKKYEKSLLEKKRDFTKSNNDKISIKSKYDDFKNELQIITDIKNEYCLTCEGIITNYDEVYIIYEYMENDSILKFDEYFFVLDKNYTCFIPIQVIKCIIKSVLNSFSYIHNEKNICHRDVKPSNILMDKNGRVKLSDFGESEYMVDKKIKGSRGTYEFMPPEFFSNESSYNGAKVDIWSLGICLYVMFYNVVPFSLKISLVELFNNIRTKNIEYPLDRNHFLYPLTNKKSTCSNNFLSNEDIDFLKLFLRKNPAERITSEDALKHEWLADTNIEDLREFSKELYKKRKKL
For test [8], the target named is Calcium-dependent protein kinase 4 (Plasmodium falciparum (isolate 3D7)) (UniProt Q8IBS5). Briefly: PfCDPK4 kinase inhibitors, biochemical, TCAMS library (AID 1159588; cut-off not given, nearly all actives have IC50 up to about 0.91 µM). Particulars: recombinant PfCDPK4, Kinase-Glo ATP depletion luminescence.
Chain of Calcium-dependent protein kinase 4 (Plasmodium falciparum (isolate 3D7)) (Q8IBS5 whole entry, looked up): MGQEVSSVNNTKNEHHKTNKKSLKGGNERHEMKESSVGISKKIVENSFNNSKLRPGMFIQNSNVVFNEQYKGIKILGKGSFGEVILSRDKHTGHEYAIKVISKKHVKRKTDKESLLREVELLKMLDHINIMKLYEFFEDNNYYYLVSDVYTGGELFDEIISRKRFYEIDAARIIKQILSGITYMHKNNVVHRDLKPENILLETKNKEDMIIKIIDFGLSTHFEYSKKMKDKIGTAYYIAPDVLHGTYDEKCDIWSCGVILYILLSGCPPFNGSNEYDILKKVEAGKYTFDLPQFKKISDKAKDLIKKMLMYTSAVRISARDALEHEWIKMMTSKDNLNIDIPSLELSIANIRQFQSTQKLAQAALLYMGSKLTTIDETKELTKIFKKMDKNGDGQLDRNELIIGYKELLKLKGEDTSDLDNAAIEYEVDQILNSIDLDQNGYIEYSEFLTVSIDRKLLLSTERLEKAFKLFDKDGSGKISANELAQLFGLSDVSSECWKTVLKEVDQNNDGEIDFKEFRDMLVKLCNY

Unmarked numbers belong to inactive results. For some of these results: Measured potencies and affinities stand elsewhere. Calls of active or inactive are those of the source. Unless noted, the rule behind the calls is not given here.

Chain of Plasmodium falciparum protein kinase 6 (PK6, PF3D7_1337100) (Q8IDW1 1-305): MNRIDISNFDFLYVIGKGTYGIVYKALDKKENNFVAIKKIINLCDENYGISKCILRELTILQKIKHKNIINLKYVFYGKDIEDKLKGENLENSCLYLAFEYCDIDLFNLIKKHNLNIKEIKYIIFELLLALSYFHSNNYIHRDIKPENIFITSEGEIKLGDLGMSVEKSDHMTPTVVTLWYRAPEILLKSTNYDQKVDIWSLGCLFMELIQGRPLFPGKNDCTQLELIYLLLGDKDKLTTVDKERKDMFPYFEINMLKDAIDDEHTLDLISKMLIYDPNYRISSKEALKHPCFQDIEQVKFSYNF

Regarding `Cc1noc(C)c1-c1cccc(CNCc2cccc(-c3cccc(-c4nc5c(C)cccc5[nH]4)c3)c2)c1`, the growth inhibition in test [1] is 66% (active); in test [4] it was 102% (active). The inhibition (in general, the drop in the measured response relative to a control, in per cent) in test [2] was 15%; in test [3], 4%. Moreover, the result in test [5], in test [6], in test [7] and in test [8] was inactive.

`CC(CN1CCN(C)CC1)C(=O)Nc1cccc(-c2ccc(-c3nc4ccc(C(F)(F)F)cc4[nH]3)cc2)c1` (stereo not given): the growth inhibition in test [1] is 98% (active); in test [4], 101% (active). The inhibition was 11% in test [2] and -2% in test [3]. For the same compound, the outcome in test [5], in test [6], in test [7] and in test [8] was inactive.

For the compound `CC(C)CNC(=O)c1ccnc(-c2ccc(CNCCCc3ccccc3)cc2)c1`, the growth inhibition is 22% in test [1] and 99% (active) in test [4]. The inhibition was 12% in test [2] and -3% in test [3]. Besides, the result in test [5], in test [6], in test [7] and in test [8] was inactive.

On to `Clc1ccccc1/C=C/c1cncnc1Nc1ccc2nc(Cc3ccccc3)[nH]c2c1`, for which the values for the growth inhibition in test [1] and in test [4] were 26% and 96% (active), respectively. The inhibition in test [2] was 4%; in test [3] it was -1%. Also, the result in test [5], in test [6], in test [7] and in test [8] was inactive.

As to `CC(=O)c1cccc(NC(=O)c2ccc(Cl)c(S(=O)(=O)N3CCc4ccccc43)c2)c1`, the growth inhibition is 11% in test [1] and 93% (active) in test [4]. For the same compound, the inhibition in test [2] was 13%; in test [3], 0%. Moreover, the result in test [5], in test [6], in test [7] and in test [8] was inactive.

Take `Cc1cc(NCCCOc2ccc(Cl)cc2)nc(NCc2ccccc2)n1`: the growth inhibition in test [1] is 20%; in test [4], 95% (active). The values for the inhibition in test [2] and in test [3] were 45% and 0%, respectively. In addition, the result in test [5], in test [6], in test [7] and in test [8] was inactive.

In the case of `NC(=O)c1cc2nc(Nc3ccc(F)cc3)nc(NC3CCC3)c2[nH]1`, the growth inhibition in test [1] and in test [4] was 102% (active) each time. Besides, the values for the inhibition in test [2] and in test [3] were 0% and 3%, respectively. Also, the outcome in test [5], in test [6], in test [7] and in test [8] was inactive.

With `CN(C)CCNc1ncnc2c1[nH]c1ccc(Cl)cc12`, the growth inhibition is 8% in test [1] and 100% (active) in test [4]. Moreover, the inhibition in test [2] was 7%; in test [3] it was 4%. Moreover, the outcome in test [5], in test [6], in test [7] and in test [8] was inactive.

Regarding `Cc1nnsc1C(=O)Nc1ccc(-c2ccc(-c3nc4ccccc4[nH]3)s2)cc1`, the figures for the growth inhibition in test [1] and in test [4] were 38% and 92% (active), respectively. For the same compound, the inhibition is 49% in test [2] and 4% in test [3]. Besides, the result in test [5], in test [6], in test [7] and in test [8] was inactive.

As to `CC(C)Cc1ccc(N2CCN(CCCCNC(=O)c3ccc(NC(=O)c4cc(C(F)(F)F)cc(C(F)(F)F)c4)cc3)CC2)cc1`, the growth inhibition in test [1] and in test [4] was 100% (active) in each case. Besides, the inhibition is 15% in test [2] and -3% in test [3]. Further, the outcome in test [5], in test [6], in test [7] and in test [8] was inactive.

For the compound `COc1cc(NC(=O)Nc2ccc([N+](=O)[O-])cc2OC)c(OC)cc1Cl`, the growth inhibition was 6% in test [1] and 87% (active) in test [4]. The figures for the inhibition in test [2] and in test [3] were 38% and 3%, respectively. In addition, the outcome in test [5], in test [6], in test [7] and in test [8] was inactive.

Regarding `CCn1c(-c2nc(-c3ccc4c(c3)OCO4)cnc2N)nc2cnccc21`, the growth inhibition in test [1] is 98% (active); in test [4], 100% (active). In addition, the results for the inhibition in test [2] and in test [3] were 94% (active) and -7%, respectively. Moreover, the result in test [5], in test [6], in test [7] and in test [8] was inactive.

Turning to `CC(C)(C)c1ccc(NC(=O)N[C@@H]2CCN(c3ccnc4ccccc34)C2)cc1`, the values for the growth inhibition in test [1] and in test [4] were 96% (active) and 102% (active), respectively. For the same compound, the values for the inhibition in test [2] and in test [3] were 23% and 0%, respectively. In addition, the result in test [5], in test [6], in test [7] and in test [8] was inactive.

On to `Cc1cccc2[nH]c(C3CCN(CC4CCN(C(=O)/C=C/c5ccc(Cl)c(Cl)c5)CC4)CC3)nc12`, for which the values for the growth inhibition in test [1] and in test [4] were 79% (active) and 100% (active), respectively. In addition, the inhibition in test [2] is 46%; in test [3], 0%. Also, the outcome in test [5], in test [6], in test [7] and in test [8] was inactive.

With `c1ccc(-c2nc3ccccc3[nH]2)c(Nc2ccnc3cc(-c4nccs4)ccc23)c1`, the growth inhibition in test [1] was 98% (active); in test [4], 101% (active). The inhibition is -4% in test [2] and 3% in test [3]. Also, the result in test [5], in test [6], in test [7] and in test [8] was inactive.

For `Cc1cccc2[nH]c(-c3ccc(-c4cccc(NC(=O)CN5CCN(C)CC5)c4)s3)nc12`, the growth inhibition in test [1] was 51% (active); in test [4] it was 96% (active). Further, the inhibition in test [2] is 7%; in test [3] it was -3%. Further, the outcome in test [5], in test [6], in test [7] and in test [8] was inactive.

In the case of `Cc1ccc(NC(=O)Nc2cccc(Cl)c2)cc1-c1ccc(C(=O)Nc2ccncc2)cc1`, the growth inhibition was 49% in test [1] and 97% (active) in test [4]. Also, the figures for the inhibition in test [2] and in test [3] were 67% (active) and -1%, respectively. Further, the outcome in test [5], in test [6], in test [7] and in test [8] was inactive.

In the case of `CC(O)C1CCCCN1C(=O)c1ccc(-c2ccc(-c3nc4ccc(F)cc4[nH]3)cc2)cc1` (stereo not given), the values for the growth inhibition in test [1] and in test [4] were 99% (active) and 101% (active), respectively. Besides, the inhibition in test [2] was 43%; in test [3], -3%. For the same compound, the outcome in test [5], in test [6], in test [7] and in test [8] was inactive.

On to `COCc1nc(N)nc(N)c1-c1ccc(Cl)c(Cl)c1`, for which the figures for the growth inhibition in test [1] and in test [4] were 1% and 84% (active), respectively. Moreover, the inhibition in test [2] was 4%; in test [3] it was -1%. For the same compound, the result in test [5], in test [6], in test [7] and in test [8] was inactive.

In the case of `Cc1c(O)cccc1Nc1ccnc2ccc(C(F)(F)F)cc12`, the growth inhibition in test [1] was 51% (active); in test [4], 96% (active). Moreover, the inhibition was -15% in test [2] and -2% in test [3]. Moreover, the outcome in test [5], in test [6], in test [7] and in test [8] was inactive.
